Bioassay records: PubChem BioAssay, several laboratories
GLD-1 RNA inh = GLD-1/TGE RNA complex disruptors, primary screen, biochemical, fluorescence polarization | purified GLD-1 + fluorescein TGE RNA | inhibition, % at 5.96 µM | 320,000 tested, 0.44% active;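 active = percent inhibition above a per-plate cutoff, the plate mean of test compounds plus 3 SD, cut at about 30% in these data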;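 note: 0% = DMSO wells with GLD-1 and probe and 100% = wells lacking GLD-1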
Target sequence (Q17339 whole entry, looked up): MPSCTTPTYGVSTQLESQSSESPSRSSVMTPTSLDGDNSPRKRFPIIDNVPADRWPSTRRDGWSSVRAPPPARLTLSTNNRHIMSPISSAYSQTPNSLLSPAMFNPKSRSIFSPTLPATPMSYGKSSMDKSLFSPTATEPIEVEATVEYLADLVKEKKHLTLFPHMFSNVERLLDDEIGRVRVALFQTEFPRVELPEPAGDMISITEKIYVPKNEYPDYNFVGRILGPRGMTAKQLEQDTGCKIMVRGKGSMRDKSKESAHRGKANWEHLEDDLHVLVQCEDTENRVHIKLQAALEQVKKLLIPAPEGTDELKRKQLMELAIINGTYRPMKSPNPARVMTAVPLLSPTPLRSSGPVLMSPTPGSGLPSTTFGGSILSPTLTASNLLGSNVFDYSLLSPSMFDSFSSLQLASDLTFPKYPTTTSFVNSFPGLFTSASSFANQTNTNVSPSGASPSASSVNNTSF
EBV gp42 block = Epstein-Barr virus gp42 inhibitors, primary screen, biochemical, uHTS, fluorescence polarization. Glycoprotein 42 (Epstein-Barr virus (strain AG876)), Q1HVG2. Fluorescence polarization binding assay, mP read-out. inhibition, % (tested at 21.74 µM). 220,000 tested, 0.42% active; in the data active = inhibition above about 50%
BCLXL inh = inhibitors of human Bcl-xL, primary screen, biochemical, fluorescence polarization, HTS. Bcl-2-like protein 1 (Homo sapiens), Q07817. GST-Bcl-xL / FITC-Bim BH3 peptide fluorescence polarization. inhibition, % at 10.9 µM. 320,000 tested, 0.7% active;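 active = inhibition above the mean of all tested compounds plus 3 SD, cutoff set per campaign, cut at about 30% in these data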;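 note: 0% = DMSO wells and 100% = unlabeled Bim-BH3 peptide competitor; inhibitors lower millipolarization by displacing the labeled peptide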
MEX-5 binding = MEX-5 zinc finger RNA-binding disruptors – biochemical, C. elegans, fluorescence polarization, MLPCN library, primary screen | Zinc finger protein mex-5 (Caenorhabditis elegans), Q9XUB2 | activity score (negative = inhibition of binding), % at 10 µM | 300,000 tested, 0.38% active | MEX-5/FITC-TCR2 RNA binding; stronger effect = lower value;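 active = inhibition past about -25% in most replicates, and total fluorescence under double the plate's negative control median, limit read from the data; inconclusive = replicates evenly split on the limit, or fluorescence at least double controls; inactive = too little inhibition in most replicates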;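 note: 0% = DMSO and -100% = 5 µM competing unlabeled TCR2 RNA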
MCL1-BIM inh = inhibitors of MCL1 binding to BIM-BH3, primary screen, biochemical, fluorescence polarization | Induced myeloid leukemia cell differentiation protein Mcl-1 (Homo sapiens), Q07820 | 320,000 tested, 0.68% active | inhibition, % at 10.9 µM | AID 2057, 2009 | GST-MCL1 / FITC-Bim-BH3 fluorescence polarization;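 active = inhibition above the mean inhibition of all tested compounds plus 3 SD, set per campaign, cut at about 40% in these data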;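 note: 0% = DMSO wells and 100% = unlabeled Bim-BH3 peptide control; higher means more loss of mP so more displacement of Bim peptide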
The depositor's hits bear a star. Sampled rows, rich in hits. Any-hit rate of the full collection: about 1.3%.

For N#Cc1c(N)nc2c3c(sc(=N)c2c1N)NC(=O)CC3c1ccccc1 (centres undefined) the results were GLD-1 RNA inh 0, EBV gp42 block 0, BCLXL inh 47*, MEX-5 binding -3 and MCL1-BIM inh 42*.
NC(=O)/C(=C\c1ccco1)NC(=O)c1ccc(Br)o1 was read as GLD-1 RNA inh 19, BCLXL inh 37*, MEX-5 binding -6 and MCL1-BIM inh 42*.
For Cc1nc2cc(N)ccc2n1C1CCCCC1 the results were GLD-1 RNA inh 1, EBV gp42 block -10, BCLXL inh 0, MEX-5 binding -39* and MCL1-BIM inh 4.
`CC1=NN(c2ccc(C(=O)O)c(N)c2)C(=O)C1` gave GLD-1 RNA inh -2, EBV gp42 block -17, BCLXL inh 21, MEX-5 binding -39* and MCL1-BIM inh 20.
Screening Cc1cccc(NC(=O)Nc2c(C)n(C)n(-c3ccccc3)c2=O)c1 returned GLD-1 RNA inh -1, BCLXL inh 4, MEX-5 binding -2 and MCL1-BIM inh -3.
`CSCC(C)N1CCC(N2CCC(C(=O)NCc3ccccn3)CC2)CC1` (centres undefined) gave GLD-1 RNA inh 18, BCLXL inh 33*, MEX-5 binding inconclusive and MCL1-BIM inh 40*.
`O=C(NCc1ccc2c(c1)OCO2)C1CC(=O)N(CCc2ccc(Cl)cc2)C1` (centres undefined) gave GLD-1 RNA inh 1, BCLXL inh 5, MEX-5 binding -3 and MCL1-BIM inh 3.
For N#Cc1ccc2ccn(CC(=O)NC3CCCCCC3)c2c1 the results were GLD-1 RNA inh 6, EBV gp42 block -10, BCLXL inh -1, MEX-5 binding -3 and MCL1-BIM inh -5.
Screening O=C(CCc1nc2ccccc2c(=O)[nH]1)N1CCCc2ccccc21 returned GLD-1 RNA inh 28, BCLXL inh 51*, MEX-5 binding -10 and MCL1-BIM inh 43*.
CCOC(=O)N1CCC(NC(=O)c2ccc(Cl)cc2)CC1 was read as GLD-1 RNA inh 1, EBV gp42 block -9, BCLXL inh 8, MEX-5 binding -2 and MCL1-BIM inh -2.
For O=C(Nc1ccccc1)c1nn(-c2ccccc2)c(=O)cc1C(F)(F)F the results were GLD-1 RNA inh -1, EBV gp42 block 18, BCLXL inh 4, MEX-5 binding -30* and MCL1-BIM inh 4.
Screening Cc1cccc(CN2C(=O)N/C(=C/c3ccc(C)s3)C2=O)c1 returned GLD-1 RNA inh -81, EBV gp42 block -97, BCLXL inh -56, MEX-5 binding -29* and MCL1-BIM inh -74.
O=C(O)CC(NC(=O)Cc1ccc([N+](=O)[O-])cc1)c1ccc2c(c1)OCO2 (centres undefined) was read as GLD-1 RNA inh -3, EBV gp42 block 2, BCLXL inh 9, MEX-5 binding -4 and MCL1-BIM inh 7.
For CC(=O)Nc1cc(C(=O)NCCN2CCN(Cc3ccccc3)CC2)ccc1Sc1ccc(C)cc1 the results were GLD-1 RNA inh -1, EBV gp42 block -5, BCLXL inh 2, MEX-5 binding 0 and MCL1-BIM inh 1.
Screening CC(C)Cc1nnc(NC(=O)CCC(=O)N2CC(C)CC(C)C2)s1 (centres undefined) returned GLD-1 RNA inh 2, BCLXL inh 1, MEX-5 binding -27* and MCL1-BIM inh 7.
Screening O=C(NCc1ccc(Cl)cc1)N1CCN(S(=O)(=O)c2ccccc2)CC1 returned GLD-1 RNA inh 3, BCLXL inh 8, MEX-5 binding 0 and MCL1-BIM inh 7.
For COc1ccc(OC)c(NC(=O)CSc2sc3c(O)cc(=O)[nH]c3c2C#N)c1 the results were GLD-1 RNA inh 3, BCLXL inh 14, MEX-5 binding 1 and MCL1-BIM inh 27.
CCN1CCN(c2nc3c(C)cccn3c(=O)c2/C=C(\C#N)S(=O)(=O)c2ccc(C)cc2)CC1 was read as GLD-1 RNA inh 18, EBV gp42 block 13, BCLXL inh 52*, MEX-5 binding -7 and MCL1-BIM inh 48*.
`COc1ccc(/C=C2\SC(=O)N(CC(=O)NNC(=O)c3ccccc3O)C2=O)cc1` gave GLD-1 RNA inh -5, EBV gp42 block 58*, BCLXL inh 6, MEX-5 binding 0 and MCL1-BIM inh 9.
NC(=S)n1[nH]c(-c2ccc([N+](=O)[O-])cc2)c(N=Nc2cccc([N+](=O)[O-])c2)c1=O was read as EBV gp42 block 100* and MEX-5 binding -1.
`O=C(NCCc1c[nH]c2ccccc12)C(=O)Nc1cc2c3c(c1)CC(=O)N3CCC2` gave GLD-1 RNA inh 1, BCLXL inh 1, MEX-5 binding 3 and MCL1-BIM inh -2.
Screening O=C(N/N=C\c1cc([N+](=O)[O-])ccc1N1CCCC1)c1ccccn1 returned GLD-1 RNA inh -7, EBV gp42 block -11, BCLXL inh 1, MEX-5 binding -27* and MCL1-BIM inh 1.
For O=C(COC(=O)C1CCN(c2ccc(C(F)(F)F)cn2)CC1)Nc1ccc(Cl)cc1 the results were GLD-1 RNA inh 3, BCLXL inh 2, MEX-5 binding 1 and MCL1-BIM inh 4.
`COc1c(O)cccc1[C@@H](O)C1CCN(CCc2ccc(F)cc2)CC1` gave GLD-1 RNA inh 58*, BCLXL inh 41*, MEX-5 binding -29* and MCL1-BIM inh 40.
CCN(CC)C(=O)CN1CCC(n2c(C)nc3cc(C(F)(F)F)ccc32)CC1 was read as GLD-1 RNA inh 11, EBV gp42 block 9, BCLXL inh 31*, MEX-5 binding -10 and MCL1-BIM inh 34.
`Nc1nc(-c2ccccc2)[nH]c(=O)c1N` gave GLD-1 RNA inh 18, EBV gp42 block 21, BCLXL inh 12, MEX-5 binding -26* and MCL1-BIM inh 12.
`N#C/C(=C/c1ccc(N2CCCCC2)cc1)c1cccc(F)c1` gave GLD-1 RNA inh -12, EBV gp42 block -16, BCLXL inh -8, MEX-5 binding 0 and MCL1-BIM inh -18.
`COC(=O)c1scc(C)c1NS(=O)(=O)c1ccc(NC(C)=O)cc1` gave GLD-1 RNA inh 2, EBV gp42 block -11, BCLXL inh 2, MEX-5 binding 3 and MCL1-BIM inh -1.
For CN1CC=C2C(C#N)=C(N)C(C#N)(C#N)C(Cc3ccccc3)C2C1 (centres undefined) the results were GLD-1 RNA inh 69*, EBV gp42 block 49, BCLXL inh 118*, MEX-5 binding -69* and MCL1-BIM inh 129*.
